PLK1 PBD block = PLK1 (human) polo-box domain binding inhibition; P53350; Plk1 PBD binding of FITC phosphopeptide, fluorescence polarization; Potency, µM, most hits filed as inhibitors; hit rate 2.8% among 360,000; AID 720504; note: series mostly up to about 57 µM; nearly all actives have a fitted effect of over 65% in size
Target sequence (P53350 whole entry, looked up, the tested form may be a part): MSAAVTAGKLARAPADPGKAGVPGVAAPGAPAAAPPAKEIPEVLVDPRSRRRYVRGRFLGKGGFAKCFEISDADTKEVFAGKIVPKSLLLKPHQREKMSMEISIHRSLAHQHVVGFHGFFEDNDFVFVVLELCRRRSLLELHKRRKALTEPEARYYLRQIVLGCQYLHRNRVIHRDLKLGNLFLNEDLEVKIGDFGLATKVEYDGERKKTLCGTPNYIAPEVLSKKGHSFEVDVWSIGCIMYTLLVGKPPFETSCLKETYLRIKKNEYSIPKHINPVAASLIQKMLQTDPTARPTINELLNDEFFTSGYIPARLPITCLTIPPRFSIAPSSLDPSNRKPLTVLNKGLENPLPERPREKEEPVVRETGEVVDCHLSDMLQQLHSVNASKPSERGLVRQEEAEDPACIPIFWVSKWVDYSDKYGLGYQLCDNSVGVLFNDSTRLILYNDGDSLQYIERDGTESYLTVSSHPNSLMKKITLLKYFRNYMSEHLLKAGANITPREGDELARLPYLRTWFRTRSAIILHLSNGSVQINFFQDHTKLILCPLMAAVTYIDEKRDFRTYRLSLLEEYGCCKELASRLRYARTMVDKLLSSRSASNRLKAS
G9a block = inhibitors of human histone lysine methyltransferase G9a; Q96KQ7; G9a H3K9 monomethylation, AlphaScreen, 2 h; Potency, µM (series often up to 102 µM), most hits filed as inhibitors; hit rate 8.8% among 350,000; AID 504332; note: nearly all actives have a fitted effect of over 75% in size
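Using a bead-based AlphaScreen, monomethylated H3K9 product from 2 h room-temperature reactions (G9a 20 nM, peptide 500 nM, SAM 20 uM) was detected with 0.5 ug/mL rabbit anti-H3K9me1 antibody.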
JMJD2A Tudor inh = JMJD2A Tudor domain (human) inhibition | AlphaScreen JMJD2A-Tudor / H3K4me3 peptide binding | Potency, µM (highest dose often 114 µM), hits mostly inhibitors | hit rate 4.4% among 390,000 | AID 504339; note: nearly all actives have a fitted effect of over 50% in size
VDR inhibitor = inhibitors of human vitamin D receptor; hit rate 0.93% among 400,000; Potency, µM, usual class: inhibitors; VDR-SRC2-3 peptide fluorescence polarization, 2 h; P11473
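Two reagent solutions held at 4 deg C in the dark were dispensed, compounds pinned at 23 nl, and the mixture incubated 2 h at room temperature. Read-out: fluorescence polarization of VDR–SRC2-3 peptide binding.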
BAZ2B inh = inhibitors of human BAZ2B bromodomain; AID 504333; AlphaScreen BAZ2B-H3K14Ac peptide displacement; hit rate 4.4% among 360,000; Q9UIF8; Potency, µM (highest dose often 114 µM), actives largely listed as inhibitors; note: nearly all actives have a fitted effect of over 60% in size
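BAZ2B 50 nM plus b-H3(5-23)K14Ac 50 nM, PBS pH 7.4/0.01% Tween-20, 30 min RT; compound added (max 110 uM), 30 min RT; streptavidin donor/Ni-chelate acceptor beads 10 ug/mL final, 20 min dark; AlphaScreen read.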
HP1b chromo inh = HP1-beta chromodomain-methylated histone interaction inhibition; P83916; AlphaScreen HP1-beta / biotin-H3K9me3 peptide binding; Potency, µM (highest dose often 114 µM), usual class: inhibitors; hit rate 0.56% among 390,000; AID 540317; note: nearly all actives have a fitted effect of over 70% in size
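HP1-beta protein (50 nM final) preincubated 30 min at room temperature with biotinylated H3(1-18)K9me3 peptide (50 nM) in PBS pH 7.4, 0.01% Tween-20, then compound added for 30 min. AlphaScreen streptavidin donor/nickel chelate acceptor beads (10 ug/mL final), 30 min dark, luminescence read.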
A number is an active result; [ ] = remark or other dose. Most compounds without a hit are left out; they make up all but 11% or so of the library. Calls come from the whole dose curve; as a rule, active = well fitted curve in the direction sought with a large enough effect; inconclusive = small, poorly fitted or top-dose-only effect, or another doubt; inactive = no such curve, though single readings can be large; an effect the other way counts as inactive or inconclusive.

CO[C@]1(NC(=O)CSCC#N)C(=O)N2C(C(=O)O)=C(CSc3nnnn3C)CS[C@H]21 was read as G9a block inactive[12.7 µM] and VDR inhibitor inconclusive.
Screening COc1ccc(C(=O)c2ccc(O)cc2)c(O)c1O returned VDR inhibitor inactive.
`Clc1cc(Br)ccc1OCCOCCOc1cccc2cccnc12` gave PLK1 PBD block inactive, G9a block inactive[12.7 µM], JMJD2A Tudor inh inactive, VDR inhibitor inactive, BAZ2B inh inactive and HP1b chromo inh inactive.
Screening S=c1[nH]c2ncccc2o1 returned PLK1 PBD block inactive, G9a block inconclusive, JMJD2A Tudor inh inactive, VDR inhibitor inactive, BAZ2B inh inconclusive and HP1b chromo inh inactive.
`N=c1oc2c3c4c(cc2cc1C(=O)Nc1ccccc1)CCCN4CCC3` gave PLK1 PBD block 3.4µM, G9a block inactive, JMJD2A Tudor inh inactive, VDR inhibitor inactive, BAZ2B inh inactive and HP1b chromo inh inactive.
COc1cccc(-n2c(SCC(=O)Nc3nnc(C)s3)nc3c([nH]c4ccccc43)c2=O)c1 was read as G9a block inactive, JMJD2A Tudor inh 50µM, VDR inhibitor inactive, BAZ2B inh inactive and HP1b chromo inh inactive.
CC(=O)Nc1n[nH]c(=S)s1 was read as PLK1 PBD block inactive, JMJD2A Tudor inh 5µM, VDR inhibitor 50µM and HP1b chromo inh inconclusive.
`COc1ccc(NS(=O)(=O)c2cn(C)cn2)cc1OC` gave PLK1 PBD block inactive, G9a block inactive, JMJD2A Tudor inh inactive, VDR inhibitor inactive, BAZ2B inh inactive and HP1b chromo inh inactive.
`CCCCc1nc2ccn(CC(=O)N(C)C)c(=O)c2n1Cc1ccc(-c2ccccc2-c2nn[nH]n2)cc1` gave G9a block inactive and VDR inhibitor inactive.
For COc1cccc(NC(=O)CSc2ccc3nnc(-c4ccncc4)n3n2)c1 the results were PLK1 PBD block inactive, G9a block 50µM, JMJD2A Tudor inh inactive, VDR inhibitor inactive, BAZ2B inh inactive and HP1b chromo inh inactive.
Screening CNCc1cn2cc(Cl)ccc2n1 returned PLK1 PBD block 26.7µM, G9a block inactive, JMJD2A Tudor inh inactive, VDR inhibitor inactive, BAZ2B inh inactive and HP1b chromo inh inactive.
COc1cccc(N2CCN(C(=O)c3oc4ccccc4c3NC(=O)CCc3cc(OC)no3)CC2)c1 was read as PLK1 PBD block inactive, G9a block 56µM, JMJD2A Tudor inh inconclusive, VDR inhibitor inactive, BAZ2B inh inconclusive and HP1b chromo inh inactive.
For Cc1nonc1OCCNc1ccc([N+](=O)[O-])cc1[N+](=O)[O-] the results were PLK1 PBD block inactive, G9a block inactive, JMJD2A Tudor inh inconclusive, VDR inhibitor inactive, BAZ2B inh inactive and HP1b chromo inh inactive.
COc1ccc(N2C(=O)C(=O)/C(=C(/O)c3ccc(C)cc3)C2c2cccnc2)cc1 (stereo not drawn) was read as PLK1 PBD block inactive, G9a block inconclusive, JMJD2A Tudor inh inconclusive, VDR inhibitor inactive, BAZ2B inh 56.2µM and HP1b chromo inh inactive.
`COc1cccc(/C=N/n2c(-c3cc(C)[nH]n3)n[nH]c2=S)c1O` gave PLK1 PBD block inactive, JMJD2A Tudor inh 2.8µM, VDR inhibitor inactive, BAZ2B inh inconclusive and HP1b chromo inh inactive.
For COc1ccc(-c2ccc(OC)c(C3C4C=CCCC4(C)C(=O)N3Cc3ccccc3)c2)cc1 (stereo not drawn) the results were JMJD2A Tudor inh inactive, VDR inhibitor inactive and HP1b chromo inh inactive.
CCc1c(C)nc2nncn2c1Nc1ccc(Cl)cc1 was read as G9a block inactive, JMJD2A Tudor inh inactive, VDR inhibitor inactive, BAZ2B inh inactive and HP1b chromo inh inactive.
For CN(C)c1ccc(/C=C2\CCC/C(=C\c3ccccc3)C2=O)cc1 the results were PLK1 PBD block inactive, G9a block 3.5µM, JMJD2A Tudor inh inconclusive, VDR inhibitor inactive, BAZ2B inh inconclusive and HP1b chromo inh inactive.
`C[C@@H]1CN([C@@H](C)CO)S(=O)(=O)c2ccc(Br)cc2O[C@H]1CN(C)C(=O)c1ccccc1F` gave PLK1 PBD block inactive.
